The record followed here is PubChem BioAssay (NCATS).

A number with no mark means an inactive call. Inconclusive results are not listed. The source made the active and inactive calls. Unless noted, calls come from the whole dose curve; as a rule, active = well fitted curve in the direction sought with a large enough effect; inconclusive = small, poorly fitted or top-dose-only effect, or another doubt; inactive = no such curve, though single readings can be large; an effect the other way counts as inactive or inconclusive.

Test [1] concerns the target Voltage-gated inwardly rectifying potassium channel KCNH2 (Homo sapiens) (UniProt Q12809). Kind of test: qHTS Assay for Small Molecule Inhibitors of the Human hERG Channel Activity (AID 588834).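 Note: lower thallium flux fluorescence means stronger hERG block; nearly all actives have a fitted effect of over 50% in size.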 Note: potency is the fitted concentration of half-maximal effect. The essentials:
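Measured: FluxOR fluorescence after thallium stimulation in U2OS cells transduced with hERG by baculovirus. Compounds pre-incubated around 10 min; medium Opti-MEM with 2% FCS. AC50 from Hill equation.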

Test [2] has as its target Glutaminase kidney isoform, mitochondrial (Homo sapiens) (UniProt O94925). Kind of test: qHTS for Inhibitors of Glutaminase (GLS): LOPAC Validation (AID 624146). Note: nearly all actives have a fitted effect of over 60% in size. Note: potency is the fitted concentration of half-maximal effect. The essentials:
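Enzyme dispensed in phosphate buffer (45 mM, pH 8.2, 0.02% Tween-20), compounds pinned in, then 1 mM L-glutamine solution and the glutamate oxidase–HRP–Amplex Red mix added; fluorescence read immediately and again after 30 min at room temperature.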
In general terms: In qHTS, concentration-response curves come from the screen itself.

Test [3] has as its target Glucagon-like peptide 1 receptor (Homo sapiens) (UniProt P43220). As to the kind of experiment: qHTS of GLP-1 Receptor Agonists: LOPAC Validation (AID 624148).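 Note: luminescence from a luciferase reporter switched on by cAMP; 0% is about no effect; higher luminescence signal means agonism.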 The essentials:
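Agonism scored as increased luciferase luminescence driven by cAMP in HEK293 clones carrying GLP-1R. Cells settled 12 hours, received compound for 4-6 hr at 37 deg C, 5% CO2, and were read after 12 min detection reagent at RT.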

Test [4] can be described thus: qHTS of Nrf2 Activators: LOPAC Validation (AID 624149). Note: 0% is about no effect. An outline of the steps: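 ARE reporter activation measured in AREc32 firefly luciferase cells after 24 hr compound exposure; Steady-Glo luminescence.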
A short description of test [5]: HTS Assay for Allosteric Antagonists of the Human D2 Dopamine Receptor: Hit Validation in HTRF (AID 624455).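 Note: stable D1 dopamine receptor cell line scored for blocking the D1 response; % is set by controls: 0 for no effect and ±100 for the full control effect.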 An outline of the steps:
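Signal from an HTRF read-out in D1-expressing stable cells gave hit activity as inhibition of the D1 response.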
For orientation: TR-FRET usually uses a lanthanide donor and a delayed reading to cut background.

The nature of test [6]: qHTS of Trypanosoma Brucei Inhibitors: LOPAC Validation (AID 624147). Note: 0% is about no effect. An outline of the steps:
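Readout: single end-point luminescence (Kinase-Glo Plus, 10 min). Reaction conditions were TbPYK/substrate plus 130 uM ADP, 45 min at RT, pH 7.2 TEA buffer. No-enzyme wells served as controls, and data were normalized before concentration-response fitting.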

Test [7] can be described thus: qHTS assay for small molecule activators of the nuclear factor-kappa B (NF-kB) signaling pathway (AID 651749; active = well fitted activation curve with a large enough effect in the signal ratio; the % refers to the signal ratio; note: series mostly up to about 77 µM; % of control where 0% means no effect). Particulars: NF-kB-bla ME-180 cells, beta-lactamase FRET ratio, 16 h; active compounds read high. The essentials: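 Stably transfected ME-180 line; NF-kB response element upstream of beta-lactamase. Treatment: compound or DMSO, 16 hr. Detection: fluorescent FRET substrate.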

Test [8] can be described thus: qHTS assay for environmental chemicals that activate the Aryl hydrocarbon Receptor (AhR) signaling pathway (AID 651777). Note: % of control where 0% means no effect; nearly all actives have a fitted effect of over 15% in size. The conditions noted are these: 1A2-DRE human hepatoma cells, luciferase, 24 h; active compounds read high. An outline of the steps: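 Reporter gene assay: hepatoma cells with DRE/CYP1A2-luciferase, 24 hr compound incubation at 37 C, 5% CO2, luminescence after One-Glo (30 min, RT).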

The target of test [9] is Peroxisome proliferator-activated receptor alpha (Homo sapiens) (UniProt Q07869). Kind of test: qHTS assay for small molecule agonists of the peroxisome proliferator-activated receptor alpha (PPARalpha) signaling pathway (AID 651778). For max response: % of control where 0% means no effect. Note: potency is the fitted concentration of half-maximal effect. The conditions noted are these: PathHunter PPARalpha complementation, chemiluminescence, 6 h; max response: active compounds read high. The essentials:
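Chemiluminescence from complemented enzyme reported PPARalpha activation in cells after 6 hr of compound treatment at 37 C. The detection reagent was incubated for 60 min at room temperature, and compounds were scored as agonists.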

A short description of test [10]: qHTS assay for small molecule agonists of the antioxidant response element (ARE) signaling pathway (AID 651741; active = well fitted activation curve with a large enough effect in the signal ratio; the % refers to the signal ratio; note: potency is the fitted concentration of half-maximal effect). An outline of the steps:
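Seeding 2,000 ARE-bla HepG2 cells per well preceded a 5 h incubation at 37 C/5% CO2 and a 16 h compound exposure at 37 C. Beta-lactamase reporter activity was then quantified by fluorescence after 2 h with LiveBLAzer B/G FRET substrate.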

A short description of test [11]: qHTS assay for small molecule activators of the p53 signaling pathway (AID 651743; active = well fitted activation curve with a large enough effect in the signal ratio, not every such curve was filed as active; the % refers to the signal ratio; note: series mostly up to about 92 µM; % of control where 0% means no effect). The conditions noted are these: HCT-116 p53RE-bla, beta-lactamase FRET ratio, 16 h; active compounds read high. An outline of the steps:
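Screen for p53 pathway agonists uses stably transfected p53RE-bla HCT-116 cells, 4,000 per well, treated 16 h at 37 C with compounds in DMSO.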

Chain of Glutaminase kidney isoform, mitochondrial (Homo sapiens) (O94925 whole entry, looked up, canonical isoform): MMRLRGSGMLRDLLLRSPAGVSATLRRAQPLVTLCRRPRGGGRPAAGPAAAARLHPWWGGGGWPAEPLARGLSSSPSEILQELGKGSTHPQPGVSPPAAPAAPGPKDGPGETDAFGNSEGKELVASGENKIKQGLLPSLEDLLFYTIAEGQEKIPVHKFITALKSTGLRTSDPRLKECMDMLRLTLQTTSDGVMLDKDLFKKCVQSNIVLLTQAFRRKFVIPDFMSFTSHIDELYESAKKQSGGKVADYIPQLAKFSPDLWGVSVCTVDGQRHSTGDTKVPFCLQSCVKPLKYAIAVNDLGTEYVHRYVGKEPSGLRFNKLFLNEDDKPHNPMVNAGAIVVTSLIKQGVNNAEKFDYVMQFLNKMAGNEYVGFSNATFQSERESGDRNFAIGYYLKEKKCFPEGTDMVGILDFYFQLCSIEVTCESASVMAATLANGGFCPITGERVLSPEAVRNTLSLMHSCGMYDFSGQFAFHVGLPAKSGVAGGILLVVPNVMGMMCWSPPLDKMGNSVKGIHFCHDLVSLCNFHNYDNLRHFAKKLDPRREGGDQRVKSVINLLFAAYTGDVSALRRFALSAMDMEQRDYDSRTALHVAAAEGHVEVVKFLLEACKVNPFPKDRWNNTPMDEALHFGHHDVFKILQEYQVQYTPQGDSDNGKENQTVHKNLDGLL
Chain of Voltage-gated inwardly rectifying potassium channel KCNH2 (Homo sapiens) (Q12809 whole entry, looked up): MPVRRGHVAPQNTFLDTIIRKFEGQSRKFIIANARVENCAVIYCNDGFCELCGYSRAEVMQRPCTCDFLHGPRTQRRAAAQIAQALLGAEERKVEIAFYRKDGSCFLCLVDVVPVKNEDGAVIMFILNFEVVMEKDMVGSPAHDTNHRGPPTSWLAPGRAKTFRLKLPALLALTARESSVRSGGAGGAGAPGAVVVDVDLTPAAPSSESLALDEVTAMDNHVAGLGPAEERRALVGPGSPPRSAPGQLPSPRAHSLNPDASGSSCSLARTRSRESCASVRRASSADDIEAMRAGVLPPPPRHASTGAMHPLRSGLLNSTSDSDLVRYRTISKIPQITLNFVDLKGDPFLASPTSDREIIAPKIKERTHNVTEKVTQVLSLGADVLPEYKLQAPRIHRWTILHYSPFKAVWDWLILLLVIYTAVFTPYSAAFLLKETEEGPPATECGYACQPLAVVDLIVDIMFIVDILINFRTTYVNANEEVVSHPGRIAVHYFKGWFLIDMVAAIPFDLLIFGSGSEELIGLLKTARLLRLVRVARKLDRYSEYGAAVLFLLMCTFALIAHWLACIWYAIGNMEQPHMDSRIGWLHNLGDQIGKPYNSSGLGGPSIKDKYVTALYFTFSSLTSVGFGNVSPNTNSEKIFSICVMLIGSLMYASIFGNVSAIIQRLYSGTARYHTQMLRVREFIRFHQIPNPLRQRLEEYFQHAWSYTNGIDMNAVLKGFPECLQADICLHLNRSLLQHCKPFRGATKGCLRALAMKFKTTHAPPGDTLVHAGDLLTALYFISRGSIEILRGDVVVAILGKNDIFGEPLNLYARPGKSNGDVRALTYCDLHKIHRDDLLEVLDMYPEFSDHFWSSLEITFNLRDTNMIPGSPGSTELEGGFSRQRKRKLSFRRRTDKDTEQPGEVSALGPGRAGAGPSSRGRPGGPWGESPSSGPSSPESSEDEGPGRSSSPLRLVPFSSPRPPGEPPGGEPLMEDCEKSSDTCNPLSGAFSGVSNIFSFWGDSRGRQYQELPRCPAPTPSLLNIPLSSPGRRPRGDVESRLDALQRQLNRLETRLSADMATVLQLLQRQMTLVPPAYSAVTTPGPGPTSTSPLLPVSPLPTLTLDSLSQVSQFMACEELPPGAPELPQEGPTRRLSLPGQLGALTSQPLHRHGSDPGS
Chain of Glucagon-like peptide 1 receptor (Homo sapiens) (P43220 whole entry, looked up): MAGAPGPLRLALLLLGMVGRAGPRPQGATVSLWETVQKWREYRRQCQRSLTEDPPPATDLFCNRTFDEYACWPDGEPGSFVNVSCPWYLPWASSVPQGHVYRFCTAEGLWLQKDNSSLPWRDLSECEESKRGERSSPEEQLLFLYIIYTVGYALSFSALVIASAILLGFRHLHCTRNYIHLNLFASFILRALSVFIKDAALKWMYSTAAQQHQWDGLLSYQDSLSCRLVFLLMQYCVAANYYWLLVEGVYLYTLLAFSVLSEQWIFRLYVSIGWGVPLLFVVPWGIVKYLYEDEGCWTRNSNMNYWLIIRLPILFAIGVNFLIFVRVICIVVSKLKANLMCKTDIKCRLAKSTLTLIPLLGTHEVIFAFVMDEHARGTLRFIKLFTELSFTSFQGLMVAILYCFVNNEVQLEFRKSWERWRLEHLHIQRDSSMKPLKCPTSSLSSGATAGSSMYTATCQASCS
Chain of Peroxisome proliferator-activated receptor alpha (Homo sapiens) (Q07869 whole entry, looked up): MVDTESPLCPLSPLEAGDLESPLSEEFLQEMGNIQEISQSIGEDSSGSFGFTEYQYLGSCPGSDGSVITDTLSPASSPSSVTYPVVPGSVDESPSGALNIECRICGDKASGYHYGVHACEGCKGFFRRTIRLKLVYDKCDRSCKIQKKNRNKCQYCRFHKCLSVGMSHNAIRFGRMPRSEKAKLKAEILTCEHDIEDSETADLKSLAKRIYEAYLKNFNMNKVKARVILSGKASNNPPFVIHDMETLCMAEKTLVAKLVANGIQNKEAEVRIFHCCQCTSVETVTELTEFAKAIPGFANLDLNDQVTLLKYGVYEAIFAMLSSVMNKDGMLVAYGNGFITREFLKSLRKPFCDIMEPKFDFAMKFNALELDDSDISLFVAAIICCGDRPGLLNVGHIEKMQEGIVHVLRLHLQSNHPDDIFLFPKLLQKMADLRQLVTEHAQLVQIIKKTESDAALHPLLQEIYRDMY

As to `Oc1ccc(Cn2cc[nH]c2=S)cc1`, the Potency result in [1], in [2], in [3], in test [4] and in [5] was “inactive” throughout.
In the case of `CC(C)(C)c1cc(/C=C(\C#N)C(N)=S)cc(C(C)(C)C)c1O`, the Potency in test [1] is 11.2 µM (active); in [2] it was 4.47 µM (active). For the same compound, the Potency entry in test [6], in [3], in test [4] and in test [5] was “inactive” throughout.
Take `CN(C)C(=O)/N=N/C(=O)N(C)C`: the Potency result in [1], in [2], in test [3], in [4] and in test [5] was “inactive” throughout.
With `N#CC(=C(\N)Sc1ccccc1N)/C(C#N)=C(/N)Sc1ccccc1N`, the Potency result in test [1], in test [3] and in test [4] was “inactive” in each case. The Potency in test [2] is 12.6 µM (active).
Consider `O=c1[nH]c(=O)c2nc3ccccc3nc2[nH]1`, for which the Potency result in test [1], in [2], in test [6], in test [3] and in test [5] was “inactive” each time.
Regarding `CC1C(=O)N(C)C(=O)c2nc[nH]c21` (stereo not drawn), the Potency result in test [1], in test [2], in test [6], in test [4] and in test [5] was “inactive” throughout.
Consider `Oc1cc2c(cc1O)C(c1ccccc1)CNCC2` (stereo not drawn), for which the Potency in test [1] was 8.91 µM (active); in [2] it was 0.631 µM (active). Besides, the Potency result in [3] and in [4] was “inactive” each time.
With `CN(C)S(=O)(=O)c1ccc2c(c1)/C(=C/c1cc3c([nH]1)CCCC3)C(=O)N2`, in test [1], the Potency is 7.94 µM (active). In addition, the Potency entry in [2], in test [6], in test [4] and in test [5] was “inactive” each time.
As to `CNc1cc(NS(=O)(=O)c2ccc(N)cc2)nc(NC)n1`, the Potency entry in test [1], in [2], in [3], in [4] and in test [5] was “inactive” in each case.
As to `CCCc1c(-c2ccc(O)cc2)nn(-c2ccc(O)cc2)c1-c1ccc(O)cc1`, the Potency result in [1], in [2], in [6], in [3], in test [4] and in [5] was “inactive” throughout. The activation in test [7] was -3.76%; in test [8], -1.12%. Further, in test [9], the max response was -1.98%.
For the compound `C/C(=C\c1ccc(C(=O)O)cc1)c1ccc2c(c1)C(C)(C)CCC2(C)C`, the Potency result in test [1], in [2], in [6], in test [3], in [4] and in test [5] was “inactive” in each case. Moreover, the Potency in [10] was 27.3 µM (active). In addition, in [8], the activation was 0.324%.
Turning to `NOCC(=O)O`, the Potency entry in [1], in test [2], in [6] and in [4] was “inactive” each time.
In the case of `O=c1onc2cnc3ccccc3n12`, the Potency result in test [1], in test [6], in [4] and in test [5] was “inactive” throughout. Moreover, the Potency in [2] is 7.08 µM (active).
For `COc1cc2c(CCNC(C)=O)c[nH]c2cc1O`, the Potency entry in [1], in test [4] and in [5] was “inactive” each time. Further, the Potency in [2] is 2 µM (active).
As for `COC1(C2=NCCN2)COc2ccccc2O1` (stereo not drawn), the Potency result in [1], in test [2], in test [6], in test [4] and in test [5] was “inactive” each time.
In the case of `CCN(CC)CCOC(=O)c1cc(Cl)c(N)cc1OC`, the Potency result in test [1], in [2], in test [6], in test [4] and in test [5] was “inactive” in each case.
As to `NS(=O)(=O)c1cccc2c1c([N+](=O)[O-])cc1nc(O)c(O)nc12`, the Potency result in test [1], in [2], in test [6], in [4] and in test [5] was “inactive” in each case.
For `O=C(O)C1=CCCNC1`, the Potency entry in [1], in test [2], in test [6], in test [4] and in test [5] was “inactive” each time.
Consider `CC(C)C[C@H](NC(=O)[C@H](O)[C@H](N)Cc1ccccc1)C(=O)O`, for which the Potency entry in test [1], in test [2], in [6], in test [4] and in [5] was “inactive” each time.
As to `NCCCCN=C(N)N`, the Potency result in test [1], in [2], in test [6], in [4] and in test [5] was “inactive” each time.
Regarding `CNc1ncnc2c1ncn2[C@H]1C[C@H](OP(=O)(O)O)[C@@H](COP(=O)(O)O)O1`, the Potency result in test [1], in test [2], in test [6], in [3], in [4] and in test [5] was “inactive” each time.
On to `O=C1NC(=O)c2cc(Nc3ccccc3)c(Nc3ccccc3)cc21`, for which the figures for the Potency in test [1] and in [2] were 12.6 µM (active) and 2.51 µM (active), respectively. Besides, the Potency entry in test [6], in [4] and in test [5] was “inactive” throughout.
Turning to `COC(=O)C(C)(N)Cc1ccc(O)cc1` (stereo not drawn), the Potency result in [1], in [2], in [6], in [3], in [4] and in [5] was “inactive” throughout.
`O=C(O)Cc1c[nH]c2ccc(O)cc12`: the Potency entry in [1], in test [3], in test [4] and in test [5] was “inactive” each time. In addition, in test [2], the Potency was 1.58 µM (active).
As for `CCn1c(=O)[nH]c2cc(Cl)c(Cl)cc21`, the Potency entry in [1], in test [2], in test [6], in test [4] and in [5] was “inactive” each time.
Turning to `O=C(O)C1CCCNC1` (stereo not drawn), the Potency entry in test [1], in [2], in test [6], in test [3], in [4] and in test [5] was “inactive” in each case.
In the case of `O=C(O)c1cccnc1C(=O)O`, the Potency result in test [1], in [2], in test [6], in test [4] and in test [5] was “inactive” in each case.
Take `CCCc1c(OCCCOc2ccc(OCC(=O)O)cc2)ccc(C(C)=O)c1O`: the Potency result in test [1], in test [2], in [6], in test [3], in [4] and in [5] was “inactive” each time. Also, the Potency in [10] was 54.5 µM (active); in test [9], 11.2 µM (active). For the same compound, the activation is 16.9% in test [11], -3.53% in [7] and 0.459% in test [8].
